Results: PubChem BioAssay AID1159580 (chemical genetic matrix, 2015)
Out of some 5,500 compounds screened, about 2,000 (36%) were called active. Roughly 18% stayed inconclusive and do not appear here. Rule as the data show it: active = normalized growth mostly below about 0.91 (no sharp cut-off); inconclusive = no clear call, values can overlap the other calls; inactive = mostly above about 0.92. The list shows a part of the results.

Experiment: chemical genetic growth profiling, strain panel (AID 1159580);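 also: tested at 20 µM; growth read once vehicle control cultures reached saturation at 30 °C; 1 = growth at the plate median or of vehicle wells; lower values mean less growth of the strain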
Conditions: S. cerevisiae deletion strains, growth OD
[1] = locus YAL040C, strain CLN3, hits give low values
[2] = locus YDR150W, strain NUM1, hits give low values
[3] = locus YDR363W, strain ESC2, hits give low values
[4] = locus YER002W, strain NOP16, hits give low values
[5] = locus YGR078C, strain PAC10, hits give low values
[6] = locus YNL128W, strain TEP1, hits give low values
[7] = locus YNL175C, strain NOP13, hits give low values
[8] = locus YNL197C, strain WHI3, hits give low values
[9] = locus YNL224C, strain SQS1, hits give low values
[10] = locus YNL322C, strain KRE1, hits give low values
[11] = locus YOR083W, strain WHI5 (second series), hits give low values
[12] = locus YCL061C, strain MRC1 (second series), hits give low values
[13] = locus YMR307W, strain GAS1, hits give low values
[14] = locus YNL153C, strain GIM3, hits give low values

Measured: normalized growth

C[N+](C)(C)CC=O
inactive: [1] 0.989 | [2] 1.01 | [3] 0.979 | [4] 0.989 | [5] 1.01 | locus YJR075W, strain HOC1, hits give low values 0.999 | [6] 0.981 | [7] 1 | [8] 1.04 | [9] 0.993 | [10] 0.994 | [11] 1.06 | locus YPL055C, strain LGE1, hits give low values 1.03

C/C=C(/C)C(=O)O[C@H]1C(C)=C2[C@H]([C@@H]1OC(=O)CCCCCCC)[C@@](C)(OC(C)=O)C[C@H](OC(=O)CCC)[C@@]1(O)[C@H]2OC(=O)[C@@]1(C)O
inactive: [1] 1 | [12] 0.995 | [2] 1.01 | [3] 1.02 | [4] 1.01 | [5] 0.995 | locus YGR229C, strain SMI1, hits give low values 1.05 | locus YMR263W, strain SAP30, hits give low values 0.995 | [13] 0.968 | [6] 1.03 | [7] 1.02 | [8] 0.984 | [9] 0.988 | [11] 1

CCCCCC(CC(=O)NO)C(=O)NC(C(=O)N1CCCC1CO)C(C)C (stereo not drawn)
inactive: [1] 0.97 | [12] 0.995 | [3] 1.06 | [4] 0.971 | [5] 0.976 | [14] 0.976 | [7] 0.96 | [8] 0.987 | [9] 1.01 | [10] 1.01 | [11] 0.964 | locus YPL241C, strain CIN2, hits give low values 0.97

COC(=O)C[C@H]1C(C)(C)C(OC(C)=O)[C@]2(O)C=C3C4CC(=O)O[C@@H](c5ccoc5)[C@]4(C)CCC3[C@@]1(C)C2=O (stereo partly drawn)
inactive: locus YBR021W, strain FUR4, hits give low values 0.996 | locus YBR229C, strain ROT2, hits give low values 1 | locus YCL029C, strain bik1, hits give low values 1.01 | locus YDL035C, strain GPR1, hits give low values 1 | locus YDL074C, strain BRE1, hits give low values 1 | locus YDL101C, strain DUN1, hits give low values 1.01 | locus YDL134C, strain PPH21, hits give low values 1.02 | locus YDL185W, strain tfp1, hits give low values 1.02 | locus YDL192W, strain arf1, hits give low values 1 | locus YDR101C, strain arx1, hits give low values 1.01 | locus YDR162C, strain NBP2, hits give low values 1.01 | locus YDR318W, strain mcm21, hits give low values 1.01 | locus YDR388W, hits give low values 1 | locus YDR502C, strain sam2, hits give low values 1.02 | locus YER110C, hits give low values 1 | locus YER155C, strain BEM2, hits give low values 1 | locus YER167W, strain BCK2, hits give low values 1.01 | locus YGL078C, strain dbp3, hits give low values 1.02 | locus YGL086W, strain mad1, hits give low values 1 | locus YGL248W, strain PDE1, hits give low values 1 | locus YGR135W, strain pre9, hits give low values 1.02 | locus YGR252W, strain gcn5, hits give low values 0.975 | locus YHR030C, strain SLT2, hits give low values 1.01 | locus YHR079C, strain IRE1 (second series), hits give low values 1.02 | locus YHR094C, strain hxt1, hits give low values 1.01 | locus YHR129C, strain ARP1, hits give low values 1 | locus YHR200W, strain rpn10, hits give low values 1.01 | locus YIL066C, strain RNR3, hits give low values 0.997 | locus YIL073C, strain SPO22, hits give low values 1.06 | locus YIL125W, strain kgd1, hits give low values 1.01 | locus YIR030C, strain dcg1, hits give low values 1 | locus YJL095W, strain BCK1, hits give low values 1.03 | locus YJL134W, strain LCB3, hits give low values 1 | locus YJL168C, strain set2, hits give low values 1.01 | locus YJL187C, strain SWE1 (second series), hits give low values 1.02 | locus YKL009W, strain mrt4, hits give low values 0.992 | locus YKL068W, hits give low values 1.01 | locus YKL085W, strain MDH1 (second series), hits give low values 1.01 | locus YKL085W, strain MDH1, hits give low values 1.01 | locus YKR001C, strain vps1, hits give low values 1.01 | locus YLR039C, strain RIC1, hits give low values 1.02 | locus YLR058C, strain SHM2, hits give low values 1 | locus YLR102C, strain apc9, hits give low values 1.01 | locus YLR268W, strain sec22, hits give low values 1.01 | locus YLR330W, strain CHS5, hits give low values 1.01 | locus YLR371W, strain rom2, hits give low values 1.01 | locus YLR418C, strain cdc73, hits give low values 1.03 | locus YML016C, strain PPZ1, hits give low values 0.999 | locus YML032C, strain rad52, hits give low values 1.01 | locus YML124C, strain tub3, hits give low values 1.01 | locus YMR078C, strain ctf18, hits give low values 1.01 | locus YMR223W, strain ubp8, hits give low values 1.01 | [13] 1.04 | locus YNL067W, strain RPL9B, hits give low values 1.02 | [14] 1.02 | locus YNL233W, strain BNI4, hits give low values 1.02 | locus YNL250W, strain rad50, hits give low values 1.01 | locus YNL271C, strain bni1, hits give low values 1.01 | locus YNL298W, strain CLA4, hits give low values 1 | locus YNL307C, strain MCK1, hits give low values 1.01 | locus YNR052C, strain pop2, hits give low values 1.01 | locus YOL012C, strain htz1 0.877 | locus YOL147C, strain pex11, hits give low values 1.01 | locus YOR061W, strain CKA2, hits give low values 0.997 | locus YOR069W, strain VPS5, hits give low values 1 | locus YOR136W, strain idh2, hits give low values 1.02 | locus YOR144C, strain elg1, hits give low values 1 | locus YOR184W, strain ser1, hits give low values 0.999 | locus YOR316C, strain cot1, hits give low values 1.01 | locus YPR119W, strain clb2, hits give low values 1.02 | locus YPR141C, strain kar3, hits give low values 1.01 | locus YPR163C, strain tif3, hits give low values 1.01 | locus YPR167C, strain met16, hits give low values 1.01 | strain wtn01, hits give low values 0.991
